From the supplement of paper PMC8728848
Shown is part of a subset that was picked to be rich in the strongest signals.

Legend:
Test in all cases: glycan array binding signal (z-score within array); higher = stronger binding
Conditions in all cases: glycan notation: IUPAC condensed, linker removed
[1] = target: Fuc(a1-2)Gal(b1-3)GalNAc(b1-4)[Neu5Ac(a2-3)]Gal(b1-4)Glc
Summary of the method: (§1)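 The binding signal is a Z-score computed within each array and averaged over linkers. Arrays of the same protein sequence at different concentrations or buffers were also averaged together. Data originate from 3228 arrays in the Consortium for Functional Glycomics database, kept only where the protein sequence was available.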

Fuc(a1-2)Gal(b1-4)GlcNAc = target: Fuc(a1-2)Gal(b1-4)GlcNAc
Summary of the method: as §1

[2] = target: Fuc(a1-2)Gal(b1-4)GlcNAc(b1-2)Man(a1-3)[Fuc(a1-2)Gal(b1-4)GlcNAc(b1-2)Man(a1-6)]Man(b1-4)GlcNAc(b1-4)[Fuc(a1-6)]GlcNAc
Summary of the method: as §1

[3] = target: Fuc(a1-2)[Gal(a1-3)]Gal(b1-3)GlcNAc
Summary of the method: as §1

[4] = target: Fuc(a1-2)[Gal(a1-3)]Gal(b1-3)GlcNAc(b1-6)GalNAc
Summary of the method: as §1

[5] = target: Fuc(a1-2)[GalNAc(a1-3)]Gal(b1-4)GlcNAc(b1-2)Man
Summary of the method: as §1

[6] = target: Fuc(a1-2)[GalNAc(a1-3)]Gal(b1-4)GlcNAc(b1-2)Man(a1-3)[Fuc(a1-2)[GalNAc(a1-3)]Gal(b1-4)GlcNAc(b1-2)Man(a1-6)]Man(b1-4)GlcNAc(b1-4)[Fuc(a1-6)]GlcNAc
Summary of the method: as §1

[7] = target: Fuc(a1-3)[Gal(b1-4)]GlcNAc(b1-6)[Gal(b1-3)GlcNAc(b1-3)]Gal(b1-4)Glc
Summary of the method: as §1

[8] = target: Gal(a1-3)Gal(b1-4)GlcNAc(b1-6)GalNAc
Summary of the method: as §1

Gal(b1-3)Gal(b1-4)GlcNAc = target: Gal(b1-3)Gal(b1-4)GlcNAc
Summary of the method: as §1

[9] = target: Gal(b1-3)GalNAc(b1-4)[Neu5Ac(a2-3)]Gal(b1-4)Glc
Summary of the method: as §1

Gal(b1-4)Glc = target: Gal(b1-4)Glc
Summary of the method: as §1

[10] = target: Gal(b1-4)GlcNAc(a1-6)Gal(b1-4)GlcNAc
Summary of the method: as §1

[11] = target: Gal(b1-4)GlcNAc(b1-2)Man(a1-3)[Gal(b1-4)GlcNAc(b1-2)Man(a1-6)][Gal(b1-4)GlcNAc(b1-4)]Man(b1-4)GlcNAc(b1-4)[Fuc(a1-6)]GlcNAc
Summary of the method: as §1

[12] = target: Gal(b1-4)GlcNAc(b1-2)Man(a1-6)[GlcNAc(b1-2)Man(a1-3)]Man(b1-4)GlcNAc(b1-4)GlcNAc
Summary of the method: as §1

[13] = target: Gal(b1-4)GlcNAc(b1-3)Gal(b1-4)GlcNAc(b1-2)Man(a1-3)[Gal(b1-4)GlcNAc(b1-3)Gal(b1-4)GlcNAc(b1-2)Man(a1-6)]Man(b1-4)GlcNAc(b1-4)GlcNAc
Summary of the method: as §1

[14] = target: Gal(b1-4)GlcNAc(b1-3)Gal(b1-4)GlcNAc(b1-2)[Gal(b1-4)GlcNAc(b1-3)Gal(b1-4)GlcNAc(b1-6)]Man(a1-6)[Gal(b1-4)GlcNAc(b1-3)Gal(b1-4)GlcNAc(b1-2)Man(a1-3)]Man(b1-4)GlcNAc(b1-4)[Fuc(a1-6)]GlcNAc
Summary of the method: as §1

[15] = target: Gal(b1-4)GlcNAc(b1-3)Gal(b1-4)GlcNAc(b1-3)Gal(b1-4)GlcNAc(b1-3)Gal(b1-4)GlcNAc(b1-2)Man(a1-3)[Gal(b1-4)GlcNAc(b1-3)Gal(b1-4)GlcNAc(b1-3)Gal(b1-4)GlcNAc(b1-3)Gal(b1-4)GlcNAc(b1-2)Man(a1-6)]Man(b1-4)GlcNAc(b1-4)GlcNAc
Summary of the method: as §1

[16] = target: Gal(b1-4)GlcNAc(b1-3)Gal(b1-4)GlcNAc(b1-3)Gal(b1-4)GlcNAc(b1-3)Gal(b1-4)GlcNAc(b1-2)Man(a1-3)[Gal(b1-4)GlcNAc(b1-3)Gal(b1-4)GlcNAc(b1-3)Gal(b1-4)GlcNAc(b1-3)Gal(b1-4)GlcNAc(b1-2)Man(a1-6)]Man(b1-4)GlcNAc(b1-4)[Fuc(a1-6)]GlcNAc
Summary of the method: as §1

[17] = target: Gal(b1-4)GlcNAc(b1-3)Gal(b1-4)GlcNAc(b1-3)Gal(b1-4)GlcNAc(b1-3)Gal(b1-4)GlcNAc(b1-3)Gal(b1-4)GlcNAc(b1-2)Man(a1-3)[Gal(b1-4)GlcNAc(b1-3)Gal(b1-4)GlcNAc(b1-3)Gal(b1-4)GlcNAc(b1-3)Gal(b1-4)GlcNAc(b1-3)Gal(b1-4)GlcNAc(b1-2)Man(a1-6)]Man(b1-4)GlcNAc(b1-4)[Fuc(a1-6)]GlcNAc
Summary of the method: as §1

Gal3S(b1-4)Glc = target: Gal3S(b1-4)Glc
Summary of the method: as §1

[18] = target: Glc(a1-4)Glc(a1-4)Glc(a1-4)Glc
Summary of the method: as §1

[19] = target: GlcNAc(b1-2)[GlcNAc(b1-6)]Man(a1-6)[GlcNAc(b1-2)Man(a1-3)]Man(b1-4)GlcNAc(b1-4)[Fuc(a1-6)]GlcNAc
Summary of the method: as §1

[20] = target: GlcNAc(b1-3)Gal(b1-4)GlcNAc(b1-2)[GlcNAc(b1-3)Gal(b1-4)GlcNAc(b1-6)]Man(a1-6)[GlcNAc(b1-3)Gal(b1-4)GlcNAc(b1-2)Man(a1-3)]Man(b1-4)GlcNAc(b1-4)GlcNAc
Summary of the method: as §1

[21] = target: GlcNAc(b1-3)Gal(b1-4)GlcNAc(b1-3)Gal(b1-4)GlcNAc(b1-2)Man(a1-3)[GlcNAc(b1-3)Gal(b1-4)GlcNAc(b1-3)Gal(b1-4)GlcNAc(b1-2)Man(a1-6)]Man(b1-4)GlcNAc(b1-4)GlcNAc
Summary of the method: as §1

[22] = target: GlcNAc(b1-3)Gal(b1-4)GlcNAc(b1-3)Gal(b1-4)GlcNAc(b1-2)[GlcNAc(b1-3)Gal(b1-4)GlcNAc(b1-3)Gal(b1-4)GlcNAc(b1-6)]Man(a1-6)[GlcNAc(b1-3)Gal(b1-4)GlcNAc(b1-3)Gal(b1-4)GlcNAc(b1-2)Man(a1-3)]Man(b1-4)GlcNAc(b1-4)[Fuc(a1-6)]GlcNAc
Summary of the method: as §1

[23] = target: GlcNAc(b1-3)Gal(b1-4)GlcNAc(b1-3)Gal(b1-4)GlcNAc(b1-3)Gal(b1-4)GlcNAc(b1-2)Man(a1-3)[GlcNAc(b1-3)Gal(b1-4)GlcNAc(b1-3)Gal(b1-4)GlcNAc(b1-3)Gal(b1-4)GlcNAc(b1-2)Man(a1-6)]Man(b1-4)GlcNAc(b1-4)[Fuc(a1-6)]GlcNAc
Summary of the method: as §1

[24] = target: GlcNAc(b1-3)Gal(b1-4)GlcNAc(b1-3)Gal(b1-4)GlcNAc(b1-3)Gal(b1-4)GlcNAc(b1-2)[GlcNAc(b1-3)Gal(b1-4)GlcNAc(b1-3)Gal(b1-4)GlcNAc(b1-3)Gal(b1-4)GlcNAc(b1-6)]Man(a1-6)[GlcNAc(b1-3)Gal(b1-4)GlcNAc(b1-3)Gal(b1-4)GlcNAc(b1-3)Gal(b1-4)GlcNAc(b1-2)Man(a1-3)]Man(b1-4)GlcNAc(b1-4)[Fuc(a1-6)]GlcNAc
Summary of the method: as §1

GlcNAc(b1-3)GalNAc = target: GlcNAc(b1-3)GalNAc
Summary of the method: as §1

[25] = target: GlcNAc(b1-3)[GlcNAc(b1-4)][GlcNAc(b1-6)]GlcNAc
Summary of the method: as §1

[26] = target: Man(a1-2)Man(a1-3)[Man(a1-2)Man(a1-6)]Man(a1-6)[Man(a1-2)Man(a1-2)Man(a1-3)]Man
Summary of the method: as §1

[27] = target: Neu5Ac(a2-3)Gal(b1-3)[Fuc(a1-4)]GlcNAc
Summary of the method: as §1

[28] = target: Neu5Ac(a2-3)Gal(b1-4)GlcNAc(b1-2)Man(a1-3)[Neu5Ac(a2-3)Gal(b1-4)GlcNAc(b1-2)Man(a1-6)]Man(b1-4)GlcNAc(b1-4)GlcNAc
Summary of the method: as §1

[29] = target: Neu5Ac(a2-3)Gal(b1-4)GlcNAc(b1-2)[Neu5Ac(a2-3)Gal(b1-4)GlcNAc(b1-6)]Man(a1-6)[Neu5Ac(a2-3)Gal(b1-4)GlcNAc(b1-2)Man(a1-3)][GlcNAc(b1-4)]Man(b1-4)GlcNAc(b1-4)GlcNAc
Summary of the method: as §1

[30] = target: Neu5Ac(a2-3)Gal(b1-4)[Fuc(a1-3)]GlcNAc(b1-3)Gal(b1-4)[Fuc(a1-3)]GlcNAc(b1-3)Gal(b1-4)[Fuc(a1-3)]GlcNAc
Summary of the method: as §1

[31] = target: Neu5Ac(a2-3)Gal(b1-4)[Fuc(a1-3)]GlcNAc(b1-6)[Gal(b1-3)]GalNAc
Summary of the method: as §1

[32] = target: Neu5Ac(a2-6)Gal(b1-4)GlcNAc(b1-2)[Neu5Ac(a2-6)Gal(b1-4)GlcNAc(b1-4)]Man(a1-3)[GlcNAc(b1-4)][Neu5Ac(a2-6)Gal(b1-4)GlcNAc(b1-4)Man(a1-6)]Man(b1-4)GlcNAc(b1-4)GlcNAc
Summary of the method: as §1

[33] = target: Neu5Ac(a2-6)Gal(b1-4)GlcNAc(b1-3)Gal(b1-4)GlcNAc(b1-3)Gal(b1-4)GlcNAc(b1-2)Man(a1-3)[Neu5Ac(a2-6)Gal(b1-4)GlcNAc(b1-3)Gal(b1-4)GlcNAc(b1-3)Gal(b1-4)GlcNAc(b1-2)Man(a1-6)]GalNAc
Summary of the method: as §1

[34] = target: Neu5Ac(a2-6)GalNAc(b1-4)GlcNAc6S
Summary of the method: as §1

[35] = target: Neu5Gc(a2-3)Gal(b1-4)[Fuc(a1-3)]GlcNAc
Summary of the method: as §1

B1: Pwp6 (Candida glabrata) (protein)
chain: MGSSHHHHHHSSGLVPRGSHMASANLPKLTNICQIPDNVKKTSGFKGEIRRIGLFPPGGDYTYLLKFPSTGSTASDTISLTTKPQLSTSGWFPSLFGHTYFIKADLLVYMVAYFVPTETGEYTFKLVNSDDAAVMYVGNPSAFPCGSIDTWPEPRKEDINVCDKISASTKLYMEKGLAYPVRLVWYNGGGDGQFNAQFIDPSGTTHTDWNGYVWQYDACTDCDYK
[1]
  glycan array binding signal (z-score): -0.318
Fuc(a1-2)Gal(b1-4)GlcNAc
  glycan array binding signal (z-score): -0.848
[2]
  glycan array binding signal (z-score): 0.09
[3]
  glycan array binding signal (z-score): -0.701
[4]
  glycan array binding signal (z-score): -0.097
[5]
  glycan array binding signal (z-score): -0.201
[6]
  glycan array binding signal (z-score): 0.167
[7]
  glycan array binding signal (z-score): -0.265
[8]
  glycan array binding signal (z-score): 0.221
Gal(b1-3)Gal(b1-4)GlcNAc
  glycan array binding signal (z-score): -0.617
[9]
  glycan array binding signal (z-score): -0.134
Gal(b1-4)Glc
  glycan array binding signal (z-score): -0.681
[10]
  glycan array binding signal (z-score): -0.631
[11]
  glycan array binding signal (z-score): -0.334
[12]
  glycan array binding signal (z-score): 0.606
[13]
  glycan array binding signal (z-score): 2.96
[14]
  glycan array binding signal (z-score): 0.465
[15]
  glycan array binding signal (z-score): 5.06
[16]
  glycan array binding signal (z-score): 3.31
[17]
  glycan array binding signal (z-score): 1.2
Gal3S(b1-4)Glc
  glycan array binding signal (z-score): -0.252
[18]
  glycan array binding signal (z-score): -0.556
[19]
  glycan array binding signal (z-score): 0.023
[20]
  glycan array binding signal (z-score): 2.94
[21]
  glycan array binding signal (z-score): 3.63
[22]
  glycan array binding signal (z-score): 3.3
[23]
  glycan array binding signal (z-score): 3.79
[24]
  glycan array binding signal (z-score): 3.71
GlcNAc(b1-3)GalNAc
  glycan array binding signal (z-score): -0.863
[25]
  glycan array binding signal (z-score): -0.466
[26]
  glycan array binding signal (z-score): -0.603
[27]
  glycan array binding signal (z-score): -0.364
[28]
  glycan array binding signal (z-score): 4.2
[29]
  glycan array binding signal (z-score): 1.89
[30]
  glycan array binding signal (z-score): -0.179
[31]
  glycan array binding signal (z-score): -0.222
[32]
  glycan array binding signal (z-score): -0.266
[33]
  glycan array binding signal (z-score): 8.45
[34]
  glycan array binding signal (z-score): 0.14
[35]
  glycan array binding signal (z-score): -0.654
